Laboratory results published in the supplement of paper PMC12632987.

B1: uchl1_2_7555 (protein)
chain: ASQFVGVLVTITAKDEKTGKTYVSRRTLIGTAESIEKMVEEIKELVLRFKDITKAPVEVKIEVYVSTEETAERMEKELEKLKEELEKKGVKVEIEVHVVE
B2: uchl1_2_7546 (protein)
chain: KTQFVGALVKMEAYDEETGKTYKSTRTLIGTADAIEKMAEEIYELALNFKDTVGVPVKVKVDVVVASEETKKKAEAALKKMKEKLKKEGIEVEVKVTVVE
B3: uchl1_2_7568 (protein)
chain: KTVFVGVKVTLTSENKETGKTYKSTHTLIFTESAIEKLVEEIERLALEFKDATGVPVKVDIEVYSTDEEVLKKLMKELKKMAERLKKEGIEVNITGTLVK
B4: uchl1_2_7541 (protein)
chain: KTKFIGVLVTLTSYDAATGRTYRARRTLIGTESGIEAMAAEVAELVRTFHDATGQPVAVDVRIVSSDEAVAEALEAALKAAEAALKAEGVDVTLTITKDV
B5: uchl1_2_7560 (protein)
chain: KTQFVGVRVDITSLNPETGEVFRARRTLIGTEDSLEAMLEEVRRLVLDFKEQYGGETRVEIRITVSTEETGERAKRLAEELKEELEKEGIEVEVEVEVAK
B6: uchl1_2_7540 (protein)
chain: KSVFVGVLVTLRSYDEATGKEYVSRRTLIGTEDSIEALAEEVAELIRAFYEQTGVPVQADVTIVSSSREVAERLAEALRAREAELRAEGVDVTLTITVRV
B7: uchl1_2_7562 (protein)
chain: KPVFIGVLVTLTAEDKETGKTYRSRRTLIFTESAIEALAEEIKELALNFRDTVGVPVKVEIKVFSTDEAVVERTVAILEKMAEELAKEGIEVTITGEVVK
B8: uchl1_2_7544 (protein)
chain: KTKFVGVKVTLTSYDEKTGKEYKSTHTLIGTEEAVEAMAKEIAELIRTFYDATGVPVKVDVTIYSSSEEVAEKLEKELKKEVEKLKKEGIDVTLTITKKV
B9: uchl1_2_7552 (protein)
chain: KTQFVGVLVTITSTNPETGEVKTVRKTLIGTEEGIEAMAKEILEMALEFKEQTKGPVEVKVEVVVSTEETAKKMEEELKKLEEELKKEGIKVEVEVKVVK
B10: uchl1_2_7550 (protein)
chain: EPRFVGVLVTVTSTNPETGEVFRSRRNFIGTADAVAAMMAEVEEYVLRFKEVNGGAVAVDLHVVVSTEEDAARARAEAAKLAARLAAEGITATVTVTVVE
B11: uchl1_2_7553 (protein)
chain: KTKFVGVLVTIRAVNPETGKEYRSRRTLIGTADAIEALAEEVYELVLRFKEATGAPVEVDVRVYVSDEETAERAREAFKKLEERLKAEGVKARVEVTVVK
B12: uchl1_2_7547 (protein)
chain: KTEFVGVLVTITSVNPETGETFVARRTLIGTASSIEAMAKEIKELALAFKADTKGDTTVDVEVVVSSKEVAEKAKKALEELKKELEAEGIKFNYKITVVE
B13: uchl1_2_7556 (protein)
chain: KTVFVGVAIDLTSTNPETGEVFRSRRTLIGTASAIEAMAEEVRELILRFREETGGPVEVRILVVSSDEAVARRLVALLEAMAAELAAEGVTVTVTRRVLK
B14: uchl1_2_7569 (protein)
chain: KTVFVGVKVTLEAYDEKTGKRYRSRHTLIFTEDSIEALAKEIKELALDFQKDVGVPVTVNIEVYSTDEAVVKKTMAVLEKMAKELAKEGIKVNITGTVVK
B15: uchl1_2_7567 (protein)
chain: KPVFIGVKLTLTSKDEKTGKTYKSTHTLIFTESAIDKLVEEIERLALEFQKATGVPVTANIEVYSTDKEVLEKLMKKLKEMAKRLAKEGIKVNIEGKLVE
B16: uchl1_2_7566 (protein)
chain: ETVFVGVKVTLTSYDEKTGKTYKSTRTLIFTESSIDAAVEEIRELALSFREQVGVPVKVEIHIVSTREEVLERLKEKLEEMAEELKEEGIEVEISGEVVK
B17: uchl1_2_7565 (protein)
chain: ETIFIGVLVTLTSRDEATGKVYRSRRTLIFTESAIDALVEEIKEDALAFKAQTGVPVTVNIHIVSTNEEVVEKLKKKLEEMAKELAKEGITVNISYTVVK
B18: uchl1_2_7545 (protein)
chain: KTKFVGVLVTLRSYDPETGREYVSRRTLIGTEEAVEAMAEEIAELIRRFHDRTGVPVDVDVTIYSSSKEVAEELKKKLEEEVKKLKAEGIDVTLTVTLKV
B19: uchl1_2_7542 (protein)
chain: KPKFIGLKVTLTSYDEKTGKTYKATRTLIGTESGIEAMAKEVGELVRTFYDATGVPVKVDVTIVSSDEEVAKKLEEALRKMEEELKKEGVPVELNIKKEV
B20: uchl1_2_7549 (protein)
chain: EPQFVGVLVTVTSTNPETGKVYKSRRNFIGTADAIPALFKEVLEYVLTFKEANGGKTKVKLEIVVSTKEVAEKAKKEAEKLKKELAKEGIEAEVKITVVE
B21: uchl1_2_7554 (protein)
chain: ETKFVGVLVEIESVNPETGKEYKSRRTLIGTASAIEKLAEEVLELVRTFKEKTKAPVKVKVTVYVSDEETAKKAEKEFKKLEEELKKEGVEVEVEVIVVK
B22: uchl1_2_7548 (protein)
chain: KAEFVGALVTITSTNPETGEVRVARRTLIGLASDIDALMEEIERLVLDFQADTGGATRVRIRIVVSSEEVAERARAAAEEMKARLAAEGIEVEVEIEVVE
B23: uchl1_2_7539 (protein)
chain: KTKFVGALVEITAKDEKTGKVYRSRRTLIGTESAIEAMAKEIKELVLNFKEETGVPVEVKVTVYAENKETAEKMKKELEKMAKELAKEGIKVEIEVKLVE
B24: uchl1_2_7558 (protein)
chain: KSEFVGVKVTITAEDPETGKVYVAKRTFIGLASDIEKLVEEVKKLVLEFKADKKVPVKVKIEAVVSSEETAERLKKELEKMKKELAKEGIEVEITVKVVK
B25: uchl1_2_7564 (protein)
chain: KTIFIGVLVELIAEDEETGKVYRSRHTYIFTESAIDALVEQIKEDALAFKEQTGVPVRVRIHIVSTNEEVVKKLKEKLEEMAEELKKEGIEVEISYTVVK
B26: uchl1_2_7538 (protein)
chain: KTRFVGVLVKITAKDEKTGKVYRARRTLIGTASGIPAMAEEVERLVLEFQERTGVPVRVEVHVYASDEETAELARREFERMAERLAEHGIEVTVTVTVVE
B27: uchl1_2_7570 (protein)
chain: KTVFVGVLVTLTSKDAKTGKTYKSRRTYIFTESSIEALAKEIKEDALAFQKDVGVPVTVDIKIYSTKEEVVKKTKAVLEKMAEELAKEGIKVNITGTVVK
B28: uchl1_2_7557 (protein)
chain: KSEFVGVLVTITARDEETGEVKVARRTFIGLAEDIEKLVEEIKKLVLEFKAQYNVPVEVDIKAVVSSEETAEKLKKELEKMKKELEKEGITVNIEVEVVE
B29: uchl1_2_7559 (protein)
chain: KTKFVGVLVKVEAVDEKTGKVKKARRTFIGTEENIEKLVEEIEKYVLEFQKEHGKDVKVKIHGVVSDEETAEKLKKKLEEMKKRLEKEGIKVEIEVTVAK
B30: uchl1_2_7543 (protein)
chain: KPVFVGVLLELEARDEATGRVYRARRTLIGTEDGIEAMAEEVRRLVREFWEATGVPVRARVTIVSTREEVAERLRRALEAAHEELRAEGIDVTLEITVRV
B31: uchl1_2_7563 (protein)
chain: ETVFVGVLVTLTAENAETGETFRSRRTYIFTESAIDALVAEIERDALAFREQTGVPVTVDIHIVSTDEAVVRRLEAALRAMAERLAAHGITVNISSTVVR
B32: uchl1_2_7551 (protein)
chain: KSVFVGVLVTIRATDAATGETLVSRRTLIGTESSIKKLAEEVKELVLEFKARTGGPVEVDITVYSSKEEVAKKAKEEFEKLKKELAAEGVTANVNVILSK

Molecular target: UCHL1, P09936
Sequence (P09936 whole entry, looked up, the tested form may be a part): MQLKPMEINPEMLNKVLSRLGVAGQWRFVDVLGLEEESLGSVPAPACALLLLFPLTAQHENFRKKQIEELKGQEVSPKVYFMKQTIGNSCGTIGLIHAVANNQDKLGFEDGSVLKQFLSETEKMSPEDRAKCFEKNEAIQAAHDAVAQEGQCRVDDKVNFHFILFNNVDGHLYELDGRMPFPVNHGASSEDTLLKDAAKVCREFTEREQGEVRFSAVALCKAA
Test: median log2 fold change of GCK-ALFA target abundance (FLAG IP / Myc IP barcode read proportion) (log2 ratio); each designed protein is fused to an ALFA-tag nanobody in HEK293 cells to bring the named protein to FLAG-tagged glucokinase (GCK); Myc marks an untargeted standard; higher = target protein stabilised (more abundant)
Details: target protein: 3xFLAG-MCP-GCK-ALFA reporter; HEK293 landing pad (RPLP)
Outline: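 The readout is target abundance, the per-binder median log2 ratio of FLAG to Myc barcode read proportions. It came from HEK293 landing-pad cells carrying a recombined ALFA-nanobody-fused binder library, induced with 2 μg mL^−1 doxycycline and transfected with a plasmid for a FLAG-tagged target and a Myc-tagged standard. After 48 h, lysates were immunoprecipitated with anti-FLAG and anti-Myc, and circular RNA barcodes were reverse transcribed, amplified and sequenced. Each barcode needed a proportion of at least 10^−7 in both replicates and each binder at least 3 barcodes per replicate, a pseudocount of 10^−6 was added, and the replicates were pooled.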

Binder | median log2 fold change
B1 | -0.856
B2 | -1.13
B3 | -0.4
B4 | -0.304
B5 | 0.0724
B6 | -0.377
B7 | -1.04
B8 | -0.358
B9 | 0.325
B10 | -0.0947
B11 | -0.615
B12 | -0.0935
B13 | -0.249
B14 | -1.14
B15 | -0.668
B16 | -0.335

Binder | median log2 fold change
B17 | -0.661
B18 | 0.0138
B19 | -0.0683
B20 | -0.1
B21 | -0.73
B22 | -0.489
B23 | -0.811
B24 | -0.285
B25 | -0.635
B26 | -0.55
B27 | -0.683
B28 | -0.214
B29 | -0.255
B30 | 0.327
B31 | -0.142
B32 | -0.159
